Reference: PubChem BioAssay AID493201 (National Center for Advancing Translational Sciences (NCATS), 2011)
Inconclusive results are not listed. Unmarked numbers belong to inactive results. Calls of active or inactive are those of the source. Calls follow the shape of the dose curve; as a rule, active = well fitted activation curve with a large enough effect; inconclusive = small, poorly fitted or top-dose-only effect; inactive = no such curve, though single readings can be large or run the other way.

assay: qHTS Assay for Identifying a Potential Treatment of Ataxia-Telangiectasia: Secondary assay (no NCS) hit validation; details: A-T patient fibroblasts, AlphaLISA, no DNA damage added, 90 min; series mostly up to 76.9 µM; activation: at the top concentration;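 also: phosphorylated KAP1 signal as a proxy for ATM-like kinase activity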; as to activation: 0% is about no effect
How it was run: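 hTERT-immortalized A-T patient fibroblasts (F2112), 500 cells/well, exposed to compounds at up to 76.7 uM final without NCS at 37C. KAP-1 phosphorylation measured by AlphaLISA after lysis and 6 h detection at 25C.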
Potency is read from the fitted curve at half-maximal effect.

SMILES	activation	Potency
CC(C)NC(=O)c1ccc(COc2ccc(C(C)(C)C)cc2)o1	20.4%	
Cc1ccc(C(=O)Nc2sc3c(c2C(=O)O)CCCCC3)o1		0.232 µM (active)
COc1ccc(N(C)S(=O)(=O)c2cccc(C(=O)OCC(=O)NCc3ccccc3OC)c2)cc1	1.74%	
O=C(O)CCCC(=O)N1N=C(c2ccccc2)CC1c1cccs1 (centres undefined)	0%	
COc1ccc(Cl)cc1NC(=O)C[n+]1cccc(C)c1	-2.15%	
CC1C(c2ccccc2)N(C)C(c2ccccc2)CC1(O)c1ccccc1 (centres undefined)		13 µM (active)
COc1ccc(/C=N/Nc2nc(=O)[nH]nc2C)cc1OC	-2.15%	
CCOC(=O)CNS(=O)(=O)Cc1ccccc1	0%	
O=C(NC12CC3CC(CC(C3)C1)C2)c1cccc(OC(F)F)c1	-6.45%	
COC(=O)CCc1c(C)c(C(=O)c2cc(OC)c(OC)c(OC)c2)c2ccccn12	9.68%	
O=C(Nc1ccc([N+](=O)[O-])cc1)c1cc2ccccc2nc1Cl	14%	
COc1ccccc1OC(=O)Nc1ccc(Cl)cc1		3.28 µM (active)
COc1cccc(/C=N/NC(=O)c2cc3cc([N+](=O)[O-])ccc3s2)c1O		46.3 µM (active)
Cc1cccc(C)c1NC(=O)COC(=O)c1cc(=O)c2ccccc2o1	26.3%	
c1ccc(CSc2nnc(-c3ccco3)n2Cc2ccco2)cc1	-5.38%	
Cc1ccccc1S(=O)(=O)Oc1ccc2ccc(O)cc2c1	-2.15%	
CC(O)[C@H]1CNC(=O)C(=O)N1CC1(c2ccccc2)CC1 (some centres undefined)	-4.3%	

SMILES	activation	Potency
O=C(N/N=C/c1ccncc1)c1ccc(COc2cccc3cccnc23)cc1	9.57%	
COc1ccc2c(c1)c(N=NC(N)=S)c(O)n2CC(=O)c1ccccc1	0%	
Cc1nn(-c2ccccc2)c2nc(C(Cl)(Cl)Cl)[nH]c(=O)c12	-15.1%	
CSc1nc2ccccc2nc1N(C)S(=O)(=O)c1ccc(C)cc1		36.8 µM (active)
CN(C)c1ccc2nc3ccc(=[N+](C)C)cc-3sc2c1		14.6 µM (active)
CNC(=S)N(CCO)Cc1cc2cc3c(cc2[nH]c1=O)OCCO3	-8.47%	
COc1ccc(CNC(=O)COc2cccnc2[N+](=O)[O-])cc1OC	-13%	
CC(C)CC(=O)Nc1c2c(nn1-c1cccc(Cl)c1)CS(=O)C2 (centres undefined)		58.2 µM (active)
CCOc1ccc(C(=O)NC(=S)Nc2cccnc2)cc1[N+](=O)[O-]	11.9%	
O=C(OCCc1cc2ccccc2c(=O)o1)c1cccc(Br)c1	-22%	
NCC(=O)c1cccc2ccc[n+]([O-])c12	0%	
CN1C[C@@H]2C(c3ccccc3)C3(c4ccccc4)CC2(C3)[C@H]1c1ccccc1 (some centres undefined)		20.7 µM (active)
CN(CCc1ccccn1)C(=O)c1cc(COc2ccc(F)cc2F)on1	-8.7%	
CCOc1ccccc1CNC(=O)Cn1c(=O)oc2ccccc21		32.8 µM (active)
O=C(Nc1cc(S(=O)(=O)N2CCOCC2)ccc1Cl)c1cc(=O)c2ccccc2o1	-5.22%	
COc1ccccc1S(=O)(=O)Nc1ccc(-c2nnc3n2CCCCC3)cc1	21.5%	
CC(C)(C=O)C1=CC(=O)c2ccccc2C1=O		51.9 µM (active)
